This excerpt belongs to a sample that is enriched for hits.
HT1080NT lethal = kills 2HG-producing HT-1080-NT fibrosarcoma cells; hit rate 1.6% among 360,000; HT-1080-NT fibrosarcoma viability, CellTiter-Glo ATP luminescence, 48 h; Potency, µM (titrated, usually from 46.1 µM), usual class: cytotoxic;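 further: NT is the 2HG producing partner of a matched IDH1 knockdown line; nearly all actives have a fitted effect of over 55% in size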
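A 48-hour cytotoxicity screen used HT-1080-NT cells plated 2 hours before compound delivery. ATP-based CellTiter-Glo luminescence measured viability, normalized to DMSO and no-cell controls.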
HT1080 IDH1KD tx = HT-1080 IDH1 knockdown cell toxicity (counter line) | HT-1080 IDH1 knockdown viability, ATP luminescence, 48 h | Potency, µM (top dose mostly 46.1 µM), most hits filed as cytotoxic | hit rate 2% among 360,000 | AID 686971
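Luminescent ATP read-out (CellTiter-Glo, 10 min at room temperature) after 48 h compound exposure at 37 °C gave viability of IDH1-knockdown HT-1080 cells. Activity was normalised to DMSO and cell-free wells, then fitted as concentration-response curves.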
DT40 TDP1 CPT = growth inhibition of DT40 Tdp1-/-;hTDP1 cells with camptothecin (screen for TDP1 inhibitors); chicken DT40 Tdp1-/-;hTDP1 cells + 20 nM CPT, ATP luminescence, 48 h; Potency, µM (doses to about 46.2 µM), hits mostly inhibitors; hit rate 12% among 420,000; further: nearly all actives have a fitted effect of over 55% in size
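Chicken DT40 Tdp1-/- cells complemented with human TDP1, 400 cells/well, exposed to compounds plus 20 nM camptothecin for at least 48 h at 37 C; viability read as ATP content by CellTiter-Glo luminescence.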
DT40 TDP1 no CPT = qHTS for Inhibitors of human tyrosyl-DNA phosphodiesterase 1 (TDP1): qHTS in cells in absence of CPT; Potency, µM (highest dose often 46.2 µM), actives largely listed as inhibitors; hit rate 15% among 420,000; AID 686978, 2013; DT40 Tdp1-/- hTDP1 cells, no CPT, ATP luminescence, 48 h; further: nearly all actives have a fitted effect of over 55% in size
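A cellular qHTS used chicken DT40 cells lacking endogenous Tdp1 but carrying stably transfected human TDP1. Compounds were applied without camptothecin, and cell growth kinetics were judged by ATP-dependent luminescence after ≥48 hr.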
12-LOX inh = inhibitors of human 12S-lipoxygenase ALOX12 | hit rate 1.1% among 580,000 | AID 1671190 | purified 12hLO, xylenol orange hydroperoxide absorbance | Potency, µM (doses to about 108 µM), usual class: inhibitors | P18054
Target sequence (P18054 whole entry, looked up): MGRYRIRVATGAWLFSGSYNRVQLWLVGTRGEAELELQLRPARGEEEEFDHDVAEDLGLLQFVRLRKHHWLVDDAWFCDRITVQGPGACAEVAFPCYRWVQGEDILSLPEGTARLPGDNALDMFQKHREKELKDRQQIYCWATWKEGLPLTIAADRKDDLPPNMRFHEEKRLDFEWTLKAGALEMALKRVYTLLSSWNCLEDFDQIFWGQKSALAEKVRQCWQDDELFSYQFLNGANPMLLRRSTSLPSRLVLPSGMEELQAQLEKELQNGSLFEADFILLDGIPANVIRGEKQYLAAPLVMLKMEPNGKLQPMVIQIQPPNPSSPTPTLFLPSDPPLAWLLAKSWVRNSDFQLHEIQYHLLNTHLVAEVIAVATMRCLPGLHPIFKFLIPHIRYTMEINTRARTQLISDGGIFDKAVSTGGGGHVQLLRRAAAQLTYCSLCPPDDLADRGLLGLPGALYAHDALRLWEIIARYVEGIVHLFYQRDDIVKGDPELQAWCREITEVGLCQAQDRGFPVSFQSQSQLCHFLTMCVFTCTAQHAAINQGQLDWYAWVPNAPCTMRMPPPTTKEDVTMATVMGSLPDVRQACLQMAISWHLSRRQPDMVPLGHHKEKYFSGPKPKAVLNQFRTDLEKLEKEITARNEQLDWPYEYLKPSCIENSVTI
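Hydroperoxide product was detected by ferrous iron/xylenol orange as the 573 to 405 nm absorbance ratio. Arachidonic acid at 40 uM (final) was turned over for 30 min at room temperature by 150 nM human 12hLO, pH 7.0 Hepes buffer, after 15 min compound preincubation.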
IL-1B inflam inh = blocks inflammasome-driven IL-1 beta release. THP-1 LPS/ATP IL-1B secretion, AlphaLISA, 16 h; active compounds read low. activity change, % at 57.5 µM. hit rate 4.7% among 360,000. AID 743279; in the data active means activity change below about -50%; inconclusive means mostly about -30% to -49%
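Secreted IL-1B measured by AlphaLISA bead assay after 16 h compound exposure of THP-1 cells; compounds (final up to 57.5 uM) added 1 h before LPS (250 ng/mL) and ATP (1.25 mM) stimulation; lower signal means less secretion.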
Hits are given with their value. Unless noted, the call rests on the fitted dose curve; in most records, active means well fitted curve in the direction sought with a large enough effect; inconclusive means small, poorly fitted or top-dose-only effect, or another doubt; inactive means no such curve, though single readings can be large; an effect the other way counts as inactive or inconclusive.

For COc1ccccc1-c1c(C(F)(F)F)oc2cc(OC(=O)c3ccccc3[N+](=O)[O-])ccc2c1=O the results were HT1080NT lethal inactive, HT1080 IDH1KD tx inactive, DT40 TDP1 CPT inconclusive, DT40 TDP1 no CPT 26µM, 12-LOX inh inactive and IL-1B inflam inh inactive.
For C=C(C)CN1CCN(c2nc3c(c(=O)[nH]c(=O)n3C)n2Cc2cccc3ccccc23)CC1 the results were 12-LOX inh inactive.
For CC1=C(C(=O)N2CCCCCC2)CC(CC(=O)NCCCN(C)C)C(=O)N1Cc1ccc(C(C)(C)C)cc1 (stereo unspecified) the results were HT1080NT lethal inconclusive, HT1080 IDH1KD tx inconclusive, DT40 TDP1 CPT 8.3µM, DT40 TDP1 no CPT inconclusive and 12-LOX inh inactive.
`CN1C(=O)c2cccn2CC1CNS(=O)(=O)Cc1ccccc1` (stereo unspecified) gave 12-LOX inh inactive.
`O=C(NCCc1ccccn1)c1cccc(S(=O)(=O)N2CCc3ccccc32)c1` gave HT1080NT lethal inactive, HT1080 IDH1KD tx inactive, DT40 TDP1 CPT inconclusive, DT40 TDP1 no CPT inconclusive, 12-LOX inh inactive and IL-1B inflam inh inactive.
Screening COc1ccc(C(=O)N2CCC3(CC2)NC(=O)N(c2ccccc2Cl)N3)cc1 returned 12-LOX inh 2.2µM.
For CCCCC(O)(c1ccccc1)C(CN1CCOCC1)c1ccccc1 (stereo unspecified) the results were HT1080NT lethal inactive, HT1080 IDH1KD tx inactive, DT40 TDP1 CPT 23.1µM, DT40 TDP1 no CPT inconclusive, 12-LOX inh inconclusive and IL-1B inflam inh inactive.
Cn1ccc(CN2CCn3c(nn(-c4ccc(F)cc4F)c3=O)C2)c1 was read as 12-LOX inh inactive.
Screening Cc1[nH]n(-c2ccccc2)c(=O)c1/C=N\NC(=O)C1COc2ccccc2O1 (stereo unspecified) returned HT1080NT lethal inconclusive, HT1080 IDH1KD tx inconclusive, DT40 TDP1 CPT 3.3µM, DT40 TDP1 no CPT 5.2µM, 12-LOX inh inconclusive and IL-1B inflam inh inactive.
`CCOC(=O)C1(Cc2ccccc2)CCN(Cc2csc(C(C)=O)c2)CC1` gave HT1080NT lethal inactive, HT1080 IDH1KD tx inactive, DT40 TDP1 CPT inactive, DT40 TDP1 no CPT inconclusive, 12-LOX inh inactive and IL-1B inflam inh -60.5.
Screening Cc1ccc(CN2C(=O)NC3(CCCN(C(=O)c4cc5ccccc5[nH]4)C3)C2=O)cc1 (stereo unspecified) returned 12-LOX inh 13µM.
`COc1ccc(NC(=O)CCc2nc3cccnc3n2Cc2cccs2)c(OC)c1` gave DT40 TDP1 CPT inconclusive, DT40 TDP1 no CPT inconclusive and 12-LOX inh inactive.
For O=C(C1CC1)N1CCc2cc(Br)cc(S(=O)(=O)NCCCN3CCCC3)c21 the results were HT1080NT lethal inactive, HT1080 IDH1KD tx inactive, DT40 TDP1 CPT inactive, DT40 TDP1 no CPT inactive, 12-LOX inh inactive and IL-1B inflam inh inactive.
For C=CC(=O)N1C/C(=C/c2ccccc2)C(=O)/C(=C\c2ccccc2)C1 the results were HT1080NT lethal inactive, HT1080 IDH1KD tx 4.11µM, DT40 TDP1 CPT 0.731µM, DT40 TDP1 no CPT 0.731µM, 12-LOX inh inactive and IL-1B inflam inh -102.6.
Screening CCc1cc(Br)ccc1NC(=S)NCCc1ccccc1 returned HT1080NT lethal inactive, HT1080 IDH1KD tx inactive, DT40 TDP1 CPT inconclusive, DT40 TDP1 no CPT 21µM, 12-LOX inh inconclusive and IL-1B inflam inh inconclusive.
`O=C(NNC(=O)C1COc2ccccc2O1)c1ccccc1O` (stereo unspecified) gave HT1080NT lethal inactive, HT1080 IDH1KD tx inactive, DT40 TDP1 CPT inconclusive, DT40 TDP1 no CPT 16µM, 12-LOX inh inactive and IL-1B inflam inh inactive.
For C=CCSc1nccc(-c2nn(-c3ccc(C)cc3)ccc2=O)n1 the results were HT1080NT lethal inconclusive, HT1080 IDH1KD tx inconclusive, DT40 TDP1 CPT 7.31µM, DT40 TDP1 no CPT 5.8µM, 12-LOX inh inconclusive and IL-1B inflam inh inactive.
Screening Cc1cc(C)c2nc(N3CCN(C(=O)c4ccco4)CC3)sc2c1 returned HT1080NT lethal inactive, HT1080 IDH1KD tx inconclusive, DT40 TDP1 CPT inactive, DT40 TDP1 no CPT inactive, 12-LOX inh inactive and IL-1B inflam inh inactive.
For Cc1cc(C(=O)NC2CCN(Cc3ccccc3)CC2)c2ccccc2n1 the results were 12-LOX inh inactive.
CN1C(=O)C(c2ccccc2)CC12CCN(C(=O)C1CCC(O)CC1)CC2 (stereo unspecified) was read as 12-LOX inh inactive.
For COc1ccc(-c2[nH]ncc2CN(C)C(C)c2cccs2)c(F)c1 (stereo unspecified) the results were HT1080NT lethal inactive, HT1080 IDH1KD tx inactive, DT40 TDP1 CPT 16µM, DT40 TDP1 no CPT inconclusive, 12-LOX inh inactive and IL-1B inflam inh inactive.
COc1ccccc1-c1nc(Nc2ccncc2)c2ccccc2n1 was read as DT40 TDP1 CPT inconclusive, DT40 TDP1 no CPT inconclusive and 12-LOX inh 28µM.
Screening Cc1ccc(NC(=O)c2ccc3c(c2)N(C)C2CCCCCN2C3=O)c(F)c1 (stereo unspecified) returned 12-LOX inh inactive.
Screening CCc1ccc(NCc2cc3cc4c(cc3n(CC(=O)Nc3ccc(OC)cc3)c2=O)OCO4)cc1 returned DT40 TDP1 CPT inconclusive, DT40 TDP1 no CPT 4.61µM and 12-LOX inh inactive.
CCC1(C)Cc2c(sc3c2c(=O)n(C)c2nnc(SCCc4ccccc4)n32)CO1 (stereo unspecified) was read as HT1080NT lethal inactive, HT1080 IDH1KD tx inactive, DT40 TDP1 CPT inconclusive, DT40 TDP1 no CPT 23.1µM, 12-LOX inh inactive and IL-1B inflam inh inactive.
Cc1ccc(N2CCN(C3=NC(=O)/C(=C\c4cn[nH]c4-c4ccccc4)S3)CC2)cc1 was read as HT1080NT lethal inactive, HT1080 IDH1KD tx inactive, DT40 TDP1 CPT inconclusive, DT40 TDP1 no CPT 20.6µM, 12-LOX inh inactive and IL-1B inflam inh inconclusive.
`Cc1cc(Cl)ccc1S(=O)(=O)N1CCCC(Cn2c(C)nc3cccnc32)C1` (stereo unspecified) gave 12-LOX inh inactive.
For COc1cc(NC(=O)CN2C(=O)COc3ccc(S(=O)(=O)N4CCCCC4)cc32)cc(OC)c1 the results were HT1080NT lethal inactive, HT1080 IDH1KD tx inactive, DT40 TDP1 CPT inconclusive, DT40 TDP1 no CPT inconclusive, 12-LOX inh inactive and IL-1B inflam inh inactive.

Screening data from PubChem.
